{
  "source": "PubChem BioAssay (NCI)",
  "note": "About 83,000 compounds went through this panel and 20% of them were active in at least one assay; those are over-represented in the sample as a whole.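 Single-dose data. Exposure time 48 hours. Values below 10 considered active.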 Values without a mark were called inactive. Active and inactive are the calls of the source.",
  "data": [
    {"test_system": "SR leukemia", "test": "NCI-60 one-dose screen, 48 h (100 = growth as untreated, 0 = no growth, -100 = all killed)", "conditions": "10 µM unless noted", "values": [
      {"smiles": "COc1ccc(OC)c(-c2ccc(-c3ccccc3N)c3[nH]c4ccccc4c23)c1", "growth": "81.7%"},
      {"smiles": "COc1ccc(S(=O)(=O)Nc2cc(/C=C\\c3cc(OC)c(OC)c(OC)c3)cc(OC)c2OC)cc1OC", "growth": "20%"},
      {"smiles": "Cc1cc(NC(=O)COC(=O)c2sc3cc(F)ccc3c2Cl)no1", "growth": "108%"},
      {"smiles": "Nc1c(C(=O)Nc2cccc(C(F)(F)F)c2)sc2nc3c(cc12)C(O)CCC3", "note": "(stereo not given)", "growth": "24%"},
      {"smiles": "CC(=O)C1CCC(C)=CC1=O", "note": "(stereo not given)", "growth": "101%"},
      {"smiles": "COc1ccc(-c2nc3sccn3c2-c2ccnc(NCCCNS(=O)(=O)c3ccc(F)cc3)n2)cc1", "growth": "14.8%"},
      {"smiles": "COc1cc(-c2csc(NC(=O)Nc3ccc(Cl)cc3Cl)n2)cc(OC)c1OC", "growth": "23.1%"},
      {"smiles": "CCSc1nnc(Nc2ccc(C(C)C)cc2)s1", "growth": "69.4%"},
      {"smiles": "CCOC(=O)CC/C(C)=N\\Nc1ccc([N+](=O)[O-])cc1", "growth": "39%"},
      {"smiles": "Cc1ccc2c(c1)C(=O)C(c1c(-c3[nH]c(=O)c4ccc(C)cc4c3O)c(O)c3ccccc3c1O)=NC2=O", "growth": "23.1%"},
      {"smiles": "CN(C)CCCNC(=O)C(c1ccccc1)c1ccccc1", "growth": "105%"},
      {"smiles": "COc1ccc(-c2nnc(COc3ccc(NC(=O)Nc4ccc(Cl)c(C(F)(F)F)c4)cc3F)o2)cc1", "growth": "-30.1% (active)"},
      {"smiles": "O=c1oc2cc(OS(=O)(=O)c3ccc(F)cc3)ccc2c2c1CCCCC2", "growth": "53.7%"},
      {"smiles": "Nc1nc(-c2ccccc2)cs1", "growth": "94.5%"},
      {"smiles": "COc1ccc(C(=O)/C=C/c2cccc([N+](=O)[O-])c2)c(OC)c1", "growth": "4.78% (active)"},
      {"smiles": "C=CCOc1cccc(/C=C/C(=O)c2sc(Nc3cccnc3)nc2C)c1", "growth": "42.4%"},
      {"smiles": "Cc1cc(Nc2nc(C(=O)Nc3ccccc3)nc3ccccc23)n[nH]1", "growth": "33%"},
      {"smiles": "CC1CCN(C(=O)CSc2nc3sc4c(c3c(=O)[nH]2)CCCC4)CC1", "growth": "85.5%"},
      {"smiles": "COc1ccc(-c2nc(-c3nc4ccc(F)cc4[nH]3)cc3c2[nH]c2ccccc23)cc1", "growth": "15.5%"},
      {"smiles": "CC/C=C\\C[C@H](O)C/C=C1/C(=O)C(Cl)=C[C@@H]1C/C=C\\CCCC(=O)O", "growth": "10.9%"},
      {"smiles": "O=c1[nH]c2ccccc2cc1-c1nnc(Cc2ccccc2)o1", "growth": "31.6%"},
      {"smiles": "COc1ccc(C2CC(c3cccs3)=NN2c2ccc(S(=O)(=O)NC(=O)Nc3ccc(C)cc3)cc2)cc1", "note": "(stereo not given)", "growth": "84.7%"},
      {"smiles": "CCSc1nnc(NC(=O)COc2ccc(Cl)cc2C)s1", "growth": "43.4%"},
      {"smiles": "COc1ccc(Cn2c(SC)nc(=O)n(Cc3ccc(Cl)cc3)c2=O)cc1", "growth": "84.4%"},
      {"smiles": "O=C(Nc1ccc(Br)c(Cl)c1)c1cc(F)ccc1O", "growth": "0.366% (active)"},
      {"smiles": "O=C(CCl)NCCNc1nccc(Nc2ccc(S(=O)(=O)Nc3ccccn3)cc2)n1", "growth": "19.4%"}
    ]},
    {"test_system": "RPMI-8226 leukemia", "test": "NCI-60 one-dose screen, 48 h (100 = growth as untreated, 0 = no growth, -100 = all killed)", "conditions": "10 µM unless noted", "values": [
      {"smiles": "O=S(=O)(NCCCNc1cc(-c2cn(-c3ccccc3)nc2-c2cccc(O)c2)ccn1)c1ccc(Cl)cc1", "growth": "8.7% (active)"},
      {"smiles": "COc1ccc(-c2nc3sccn3c2-c2ccnc(NCCCNS(=O)(=O)c3ccc(C)cc3)n2)cc1", "growth": "23.2%"},
      {"smiles": "O=C1c2ccccc2C(=O)c2c1oc1oc3c(c(=O)c21)c(=O)n(-c1ccccc1)c1ccccc31", "growth": "19.6%"},
      {"smiles": "C#CCC1(c2ccc(F)c(F)c2)NS(=O)(=O)c2ccccc21", "note": "(stereo not given)", "growth": "109%"},
      {"smiles": "Cc1nc(Nc2cccnc2)sc1C(=O)/C=C/c1ccc(F)cc1", "growth": "1.5% (active)"},
      {"smiles": "CCC#CC[C@H]1C/C=C2/C(=O)C=C[C@@H]2C/C=C\\CCCC(=O)O1", "growth": "4.15% (active)"},
      {"smiles": "CNC(=O)Cc1nc(-c2cccc(NS(=O)(=O)c3c(F)cccc3F)c2F)c(-c2ccnc(Nc3ccccc3)n2)s1", "growth": "101%"},
      {"smiles": "CC(=O)Nc1ccc2c(c1)/C(=C\\C=C/c1ccc([N+](C)(C)C)cc1)c1ccccc1-2", "growth": "73.6%"},
      {"smiles": "COc1cc(OC)cc(-c2n[nH]nc2-c2ccc3c(c2)OCO3)c1", "growth": "26.2%"},
      {"smiles": "O=C1CCC/C=C\\C[C@H]2C=CC(=O)/C2=C/C[C@H](C/C=C\\CC(F)(F)F)O1", "growth": "-4.51% (active)"},
      {"smiles": "O=C(Nc1cccc(Cl)c1)c1cc([N+](=O)[O-])ccc1O", "growth": "25.4%"},
      {"smiles": "O=C1N=C(c2c(-c3[nH]c(=O)c4ccc(Br)cc4c3O)c(O)c3ccccc3c2O)C(=O)c2cc(Br)ccc21", "growth": "6.4% (active)"},
      {"smiles": "COc1cc(-n2nc(C(=O)Nc3ccc(C(=O)O)cc3)nc2-c2ccccc2)cc(OC)c1OC", "growth": "108%"},
      {"smiles": "COc1ccc(OC)c(-c2ccc(-c3ccccc3N)c3[nH]c4ccccc4c23)c1", "growth": "70.3%"},
      {"smiles": "COc1ccc(S(=O)(=O)Nc2cc(/C=C\\c3cc(OC)c(OC)c(OC)c3)cc(OC)c2OC)cc1OC", "growth": "25.3%"},
      {"smiles": "Cc1cc(NC(=O)COC(=O)c2sc3cc(F)ccc3c2Cl)no1", "growth": "114%"},
      {"smiles": "Nc1c(C(=O)Nc2cccc(C(F)(F)F)c2)sc2nc3c(cc12)C(O)CCC3", "note": "(stereo not given)", "growth": "15.6%"},
      {"smiles": "CC(=O)C1CCC(C)=CC1=O", "note": "(stereo not given)", "growth": "100%"},
      {"smiles": "COc1ccc(-c2nc3sccn3c2-c2ccnc(NCCCNS(=O)(=O)c3ccc(F)cc3)n2)cc1", "growth": "5.74% (active)"},
      {"smiles": "COc1cc(-c2csc(NC(=O)Nc3ccc(Cl)cc3Cl)n2)cc(OC)c1OC", "growth": "30%"},
      {"smiles": "CCSc1nnc(Nc2ccc(C(C)C)cc2)s1", "growth": "72.2%"},
      {"smiles": "CCOC(=O)CC/C(C)=N\\Nc1ccc([N+](=O)[O-])cc1", "growth": "59.8%"},
      {"smiles": "Cc1ccc2c(c1)C(=O)C(c1c(-c3[nH]c(=O)c4ccc(C)cc4c3O)c(O)c3ccccc3c1O)=NC2=O", "growth": "32.8%"},
      {"smiles": "CN(C)CCCNC(=O)C(c1ccccc1)c1ccccc1", "growth": "101%"},
      {"smiles": "COc1ccc(-c2nnc(COc3ccc(NC(=O)Nc4ccc(Cl)c(C(F)(F)F)c4)cc3F)o2)cc1", "growth": "-26.2% (active)"},
      {"smiles": "O=c1oc2cc(OS(=O)(=O)c3ccc(F)cc3)ccc2c2c1CCCCC2", "growth": "34.8%"},
      {"smiles": "Nc1nc(-c2ccccc2)cs1", "growth": "109%"},
      {"smiles": "COc1ccc(C(=O)/C=C/c2cccc([N+](=O)[O-])c2)c(OC)c1", "growth": "-16.8% (active)"},
      {"smiles": "C=CCOc1cccc(/C=C/C(=O)c2sc(Nc3cccnc3)nc2C)c1", "growth": "23.1%"},
      {"smiles": "Cc1cc(Nc2nc(C(=O)Nc3ccccc3)nc3ccccc23)n[nH]1", "growth": "59.6%"},
      {"smiles": "CC1CCN(C(=O)CSc2nc3sc4c(c3c(=O)[nH]2)CCCC4)CC1", "growth": "82.4%"},
      {"smiles": "COc1ccc(-c2nc(-c3nc4ccc(F)cc4[nH]3)cc3c2[nH]c2ccccc23)cc1", "growth": "-5.03% (active)"},
      {"smiles": "CC/C=C\\C[C@H](O)C/C=C1/C(=O)C(Cl)=C[C@@H]1C/C=C\\CCCC(=O)O", "growth": "14.7%"},
      {"smiles": "O=c1[nH]c2ccccc2cc1-c1nnc(Cc2ccccc2)o1", "growth": "15.3%"},
      {"smiles": "COc1ccc(C2CC(c3cccs3)=NN2c2ccc(S(=O)(=O)NC(=O)Nc3ccc(C)cc3)cc2)cc1", "note": "(stereo not given)", "growth": "83.4%"},
      {"smiles": "CCSc1nnc(NC(=O)COc2ccc(Cl)cc2C)s1", "growth": "94.6%"},
      {"smiles": "COc1ccc(Cn2c(SC)nc(=O)n(Cc3ccc(Cl)cc3)c2=O)cc1", "growth": "92.8%"},
      {"smiles": "O=C(Nc1ccc(Br)c(Cl)c1)c1cc(F)ccc1O", "growth": "-16.1% (active)"},
      {"smiles": "O=C(CCl)NCCNc1nccc(Nc2ccc(S(=O)(=O)Nc3ccccn3)cc2)n1", "growth": "14.8%"}
    ]}
  ]
}
